Test [1] is described as follows: Quantitative High-Throughput drug screen in 47 multiple myeloma cell lines against the NCATS MIPE library collection: KMS27_JCRB cell viability assay (AID 1918970). Note: nearly all actives have a fitted effect of over 30% in size. The settings on record: KMS27 myeloma cells, CellTiter-Glo ATP viability, 48 h; viability (% of DMSO): at 45.8 µM (top of the series). The method in brief:
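ATP-based viability (CellTiter-Glo luminescence) is measured in cells treated 48 h with approved and investigational drugs at 37 °C. Controls are DMSO-only wells for full viability and media-only wells for none.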

Test [2] in a line: Quantitative High-Throughput drug screen in 47 multiple myeloma cell lines against the NCATS MIPE library collection: KMS12PE_JCRB cell viability assay (AID 1918972). Note: nearly all actives have a fitted effect of over 30% in size. The method in brief: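 Steps: seed 500 cells per well; pin-transfer MIPE 4.0 library; incubate 48 h at 37C, 5% CO2, humidified; add CellTiter-Glo, 5 min room temperature; read luminescence.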
A short description of test [3]: Quantitative High-Throughput drug screen in 47 multiple myeloma cell lines against the NCATS MIPE library collection: KMS20_JCRB cell viability assay (AID 1918973). Note: nearly all actives have a fitted effect of over 45% in size. The method in brief:
(§1)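 Primary qHTS used for cherry-picking: cells at 500/well, library compounds for 48 h (37C, 5% CO2), luminescent ATP assay.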

Test [4] can be described thus: Quantitative High-Throughput drug screen in 47 multiple myeloma cell lines against the NCATS MIPE library collection: KMS26_JCRB cell viability assay (AID 1918975). Note: nearly all actives have a fitted effect of over 45% in size. The method in brief:
(§2)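 Luminescent ATP measurement with CellTiter-Glo gives viability, scaled between DMSO-only wells (100%) and media-only wells (0%). Cells, 500 per well, faced library compounds for 48 hours at 37C.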

Test [5] can be described thus: Quantitative High-Throughput drug screen in 47 multiple myeloma cell lines against the NCATS MIPE library collection: MMM1_PLB cell viability assay (AID 1918976). Note: nearly all actives have a fitted effect of over 35% in size. The method in brief:
(§3)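 Inhibition of viability over 48 h was scored by ATP content (CellTiter-Glo) in 500-cell wells. Zero and full viability were defined by media-only and DMSO-only wells.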

Test [6] is described as follows: Quantitative High-Throughput drug screen in 47 multiple myeloma cell lines against the NCATS MIPE library collection: KMS12BM_JCRB cell viability assay (AID 1918971). Note: nearly all actives have a fitted effect of over 35% in size. The method in brief: as §2
The nature of test [7]: Quantitative High-Throughput drug screen in 47 multiple myeloma cell lines against the NCATS MIPE library collection: KMS21BM_JCRB cell viability assay (AID 1918974). The settings on record: ATP luminescence, 48 h; viability: at 45.8 µM (top of the series). The method in brief: as §1
A short description of test [8]: Quantitative High-Throughput drug screen in 47 multiple myeloma cell lines against the NCATS MIPE library collection: MOLP8_DSMZ cell viability assay (AID 1918977). Note: nearly all actives have a fitted effect of over 45% in size. The method in brief: as §3
The nature of test [9]: Quantitative High-Throughput drug screen in 47 multiple myeloma cell lines against the NCATS MIPE library collection: NCIH929_DSMZ cell viability assay (AID 1918978). Note: nearly all actives have a fitted effect of over 35% in size. The method in brief: as §3

This passage reports Potency and viability (% of DMSO) results from PubChem BioAssay (NCATS).

Results filed as inconclusive are left out. Calls of active or inactive are those of the source. Calls come from the whole dose curve; as a rule, active = well fitted curve in the direction sought with a large enough effect; inconclusive = small, poorly fitted or top-dose-only effect, or another doubt; inactive = no such curve, though single readings can be large; an effect the other way counts as inactive or inconclusive.
Potency is the fitted concentration of half-maximal effect.

`COc1cc2ncn(-c3cc(OCc4ccccc4S(C)(=O)=O)c(C#N)s3)c2cc1OC`: the Potency result in test [1], in [2], in [3] and in test [4] was “inactive” each time. In addition, the Potency in test [5] was 5.9 µM (active).

In the case of `OC1CCC(Nc2ncc3nc(Nc4c(F)cc(F)cc4F)n([C@@H]4CCOC4)c3n2)CC1` (some centres undefined), the Potency in [6] is 23.5 µM (active); in [2], 18.7 µM (active); in [7], 4.69 µM (active); in test [8] it was 11.8 µM (active). Also, in test [4], the Potency result is “inactive”.

For `COc1ccc(-c2nc3ccc(C4=NNC(=O)CC4C)cc3[nH]2)cc1` (centres undefined), the Potency result in test [6], in test [2], in [7], in [4] and in test [8] was “inactive” throughout.

Turning to `CC1(C)CC(=O)c2c(C(F)(F)F)nn(-c3ccc(C(N)=O)c(NC4CCC(O)CC4)c3)c2C1` (centres undefined), the Potency entry in [1] and in test [2] was “inactive” in each case. For the same compound, the Potency in [3] was 0.0935 µM (active); in [4] it was 0.0469 µM (active); in test [5], 0.372 µM (active); in test [8] it was 0.0418 µM (active); in test [9], 0.105 µM (active).

Turning to `Cc1cc(OCCCS(C)(=O)=O)cc(C)c1-c1cccc(COc2ccc3c(c2)OC[C@H]3CC(=O)O)c1`, the Potency was 13.2 µM (active) in test [6], 5.26 µM (active) in test [2] and 14.8 µM (active) in test [5]. For the same compound, the Potency result in [4] is “inactive”.

With `CN1C(=O)C[C@H](C(=O)N[C@@H](Cc2cnc[nH]2)C(=O)N2CCC[C@@H]2C(N)=O)NC1=O`, the Potency in [6] is 16.6 µM (active); in [5] it was 4.69 µM (active). For the same compound, the Potency result in test [2] and in test [4] was “inactive” throughout.

On to `CC(=O)OCC(=O)[C@@]12OC(C)(C)O[C@H]1C[C@H]1[C@@H]3C[C@H](F)C4=CC(=O)C=C[C@]4(C)[C@@]3(F)[C@@H](O)C[C@@]12C`, for which the Potency result in [1], in test [2], in test [3], in test [4] and in test [9] was “inactive” throughout.

`CCC[C@H](Nc1nc(-c2ccc(NC(=O)NCC)c(OC)c2)ncc1C)c1cccnc1`: the Potency in test [1] is 0.001 µM (active); in test [4], 0.0209 µM (active); in test [8] it was 0.0662 µM (active); in test [9], 0.0074 µM (active).

For the compound `COc1cc2ncnc(Nc3cc(Br)c(O)c(Br)c3)c2cc1OC`, the Potency in [6] was 0.0019 µM (active); in test [2] it was 6.62 µM (active); in [3], 0.0023 µM (active). The Potency entry in test [4], in test [8] and in test [9] was “inactive” throughout.

Regarding `C[C@@H](N)c1ccc(C(=O)Nc2ccnc3[nH]ccc23)cc1`, the Potency in test [1] was 18.7 µM (active); in test [8], 16.6 µM (active).

Regarding `Cc1ccc(C(=O)N(CCCN)[C@@H](c2nc3cc(Cl)ccc3c(=O)n2Cc2ccccc2)C(C)C)cc1`, the viability (% of DMSO) in test [1] was 70.3% (active). Moreover, the Potency in test [4] was 23.5 µM (active); in test [5], 26.4 µM (active); in [9], 8.33 µM (active).

Consider `Cc1ccc2c(c1)c1c(n2CCc2ccc(C)nc2)CCN(C)C1`, for which the Potency result in test [1], in test [4] and in test [8] was “inactive” each time.

Take `CC(C)[C@H](O)C(=O)N[C@@H](C)C(=O)N[C@@H]1C(=O)N(C)CCc2ccccc21`: the Potency result in [1], in test [2], in test [3] and in test [4] was “inactive” each time. Moreover, the Potency in [5] was 23.5 µM (active); in test [8], 0.0053 µM (active); in test [9], 16.6 µM (active).

On to `C[C@]12CCC3=C4CCC(=O)C=C4CC[C@@H]3[C@H]1CC[C@@]2(O)CC#N`, for which the Potency result in test [1], in [4] and in test [9] was “inactive” each time.

Take `CO[C@H]1C=CO[C@@]2(C)Oc3c(C)c(O)c4c(O)c(c(C=NN5CCN(C)CC5)c(O)c4c3C2=O)NC(=O)C(C)=CC=C[C@H](C)[C@H](O)[C@@H](C)[C@@H](O)[C@@H](C)[C@H](OC(C)=O)[C@H]1C`: the Potency result in test [1] and in [9] was “inactive” throughout.

For `FC(F)(F)c1ccc(C=Cc2nc(COc3ccc(CCCCn4ccnn4)cc3)co2)cc1`, in test [1], the viability (% of DMSO) is 74.6% (active). In addition, the Potency in [6] was 0.0526 µM (active); in test [4], 0.0019 µM (active); in [9] it was 0.0235 µM (active).

Take `CC(C)CN(C[C@H](O)[C@H](Cc1ccccc1)NC(=O)O[C@H]1CCOC1)S(=O)(=O)c1ccc(N)cc1`: the Potency entry in test [1], in [2] and in [8] was “inactive” in each case. Also, the Potency is 16.6 µM (active) in test [3] and 8.33 µM (active) in [4].

With `C[C@@H](O[C@H]1OCCN(Cc2n[nH]c(=O)[nH]2)[C@@H]1c1ccc(F)cc1)c1cc(C(F)(F)F)cc(C(F)(F)F)c1`, the Potency result in [1] is “inactive”. Besides, the Potency in [6] and in test [4] was 18.7 µM (active) in each case.

`CN1CCN2c3ncccc3Cc3ccccc3C2C1` (centres undefined): the Potency in [1] is 1.05 µM (active). Also, the Potency result in [2], in test [3], in test [4] and in test [9] was “inactive” throughout.

`COc1cc([C@@H]2c3cc4c(cc3[C@@H](O[C@@H]3O[C@@H]5CO[C@@H](C)O[C@@H]5[C@H](O)[C@@H]3O)[C@H]3COC(=O)[C@H]23)OCO4)cc(OC)c1O`: the Potency was 0.418 µM (active) in test [1] and 1.48 µM (active) in test [6]. The Potency entry in test [8] was “inactive”.

With `CC1(C)[C@H]2CC[C@]3(C)[C@@H](C(=O)C=C4[C@@H]5C[C@@](C)(C(=O)O)CC[C@]5(C)CC[C@]43C)[C@@]2(C)CC[C@@H]1O`, the Potency result in test [1], in test [2], in test [4] and in test [9] was “inactive” throughout.

`CCOC(=O)[C@H]1O[C@H]1C(=O)N[C@@H](CC(C)C)C(=O)NCCC(C)C`: the Potency in test [6] is 10.5 µM (active). Also, the Potency result in [2], in [3], in test [8] and in [9] was “inactive” throughout.

For `COc1ccc(CCC(=O)Nc2nc3ccc(Cl)cc3s2)cc1OC`, the Potency result in [1], in [2], in test [4] and in test [8] was “inactive” in each case. Besides, the Potency in [5] is 3.72 µM (active); in test [9], 18.7 µM (active).

As for `CCNC(=O)Nc1ccc(Oc2ncnc(N)c2C=NOC)cc1Cl`, the Potency in [6] was 14.8 µM (active); in test [2] it was 2.96 µM (active); in test [7], 2.35 µM (active).

With `COc1cc(C=CC(=O)O)ccc1O`, the Potency result in test [1], in [2], in test [8] and in [9] was “inactive” in each case.

Consider `Cn1cnc(-c2cc3nccc(Oc4ccc(NC(=S)NC(=O)Cc5ccccc5)cc4F)c3s2)c1`, for which the Potency was 23.5 µM (active) in test [1] and 13.2 µM (active) in test [3]. Besides, the Potency result in [8] is “inactive”.

Take `N#CC1(c2cccc(C(=O)Nc3cc(Oc4ccc5nc(NC(=O)C6CC6)sc5n4)ccc3F)c2Cl)CC1`: the Potency in test [6] was 13.2 µM (active); in test [2], 2.09 µM (active); in test [3], 0.469 µM (active).
